# Data published in PubChem BioAssay (NCI).
# This is part of a sample that, as a whole, favours compounds with a hit. Of some 83,000 tested, about 20% had one in any assay.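 Negative percent growth values reflect cell death: -40 means 40% of the cells present at the start died, and -100 means all died.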 The source made the active and inactive calls. How the source made its calls: active means growth percent below 10; inactive means the rest.
# Test system: SK-MEL-28 melanoma
# Assay: NCI-60 one-dose screen, 48 h (100 = growth as untreated, 0 = no growth, -100 = all killed)
# Conditions: 10 µM unless noted
row,SMILES,growth
1,CCN1CCN(/C(=N\c2sc(-c3ccccc3)nc2-c2ccccc2)c2ccccc2)CC1,80.6% (inactive)
2,CCCCN1C(=O)/C(=c2\sc3n(c2=O)C2C(NN=3)N(CC)C(=O)N2CC)c2cc(Cl)ccc21 (stereo not drawn),72.1% (inactive)
3,O=C1C2=C(C(=O)c3c(O)cccc31)C(c1ccco1)c1sc(=O)[nH]c1S2 (stereo not drawn),-28.8% (active)
4,COc1cc(/C=C/C(=O)c2ccc(C(F)(F)F)cc2)ccc1Oc1nc(NCCO)nc(N2CCOCC2)n1,96.1% (inactive)
5,OC1CCN(CCCOc2c3ccc(Cl)cc3nc3c2oc2ccc(Cl)cc23)CC1,-84.5% (active)
6,Nc1c(C(=O)Nc2ccc(Cl)cc2)sc2nc(-c3cnccn3)cc(-c3cccs3)c12,64.8% (inactive)
7,O=C(N/N=C/c1ccc([N+](=O)[O-])o1)c1[nH]c2ccc(Br)cc2c1-c1ccccc1,55.9% (inactive)
8,Cc1ccc(-c2nc(C(Cl)Cl)nc3cc(-c4ccccc4)nn23)cc1,1.35% (active)
9,CCOC(=O)c1c(NC(=O)c2cccc(C(F)(F)F)c2)sc2cc(O)ccc12,108% (inactive)
10,OC1CCN(CCCOc2c3ccccc3nc3c2oc2ccccc23)CC1,-2.42% (active)
11,COc1ccc(C(=O)/C=C/c2ccc(OCc3ccc(Cl)cc3)c(OC)c2)cc1OC,83.3% (inactive)
12,CN(C)CCCNc1c2ccccc2nc2c1oc1ccc(Cl)cc12,43.8% (inactive)
13,COc1ccc(NC2=CC(=O)C(C)=C(C)C2=O)cc1,99.4% (inactive)
14,COc1ccc(-n2c(SCC(=O)Nc3ccc(-c4nc5ccccc5[nH]4)cc3)nc3ccccc3c2=O)cc1,-64% (active)
15,C/C(=N\NC(N)=O)c1c(O)sc(=O)[nH]c1=O,99.7% (inactive)
16,OC1CCN(CCCOc2c3ccc(Cl)cc3nc3c2oc2ccccc23)CC1,-78.6% (active)
17,NS(=O)(=O)c1ccc(Nc2nc(Nc3ccccc3)nc(-n3nc(-c4ccccc4)cc3-c3ccccc3)n2)cc1,54.6% (inactive)
18,COc1cc(OC)c(C2C(Cl)C(=O)N2Nc2ncnc3ccccc23)cc1OC (stereo not drawn),105% (inactive)
19,CN(C)CCCOc1c2ccc(Cl)cc2nc2c1oc1ccc(Cl)cc12,4.58% (active)
20,Cc1[nH]nc2ncc(C#Cc3cncc(C(=O)Nc4ccc(CN5CCN(C)CC5)c(C(F)(F)F)c4)c3)cc12,-11.4% (active)

row,SMILES,growth
1,CC1=C(C)C(=O)C(Nc2cccc(C(F)(F)F)c2)=C(Cl)C1=O,98.3% (inactive)
2,Cn1cc(-c2cc(N)n3nc(-c4cn(C)c5ccc(Br)cc45)cc3n2)c2cc(Br)ccc21,97.2% (inactive)
3,O=c1[nH]c2ccc(Cl)cc2cc1CSc1ccccc1Nc1nccc(-c2ccc(Cl)cc2)n1,106% (inactive)
4,COc1ccc(-c2nc3ccc(-c4nnc(SCC(=O)Nc5ccc(C(=O)/C=C/c6ccccc6)cc5)o4)cc3[nH]2)cc1OC,105% (inactive)
5,N#Cc1nc(-c2ccccc2)oc1S(=O)(=O)N1CCN(CCc2ccccn2)CC1,43.6% (inactive)
6,CN1CCN(Cc2ccc(NC(=O)c3cncc(C#Cc4cnc5[nH]ncc5c4)c3)cc2C(F)(F)F)CC1,1.4% (active)
7,COc1cc(/C=C/C(=O)c2ccc(F)cc2)ccc1Oc1nc(NCCO)nc(N2CCOCC2)n1,91.3% (inactive)
8,Clc1ccc2c(OCCCN3CCOCC3)c3oc4ccccc4c3nc2c1,42.1% (inactive)
9,O=C(c1ccc(O)cc1)C1[C@H](c2ccc(Cl)cc2)[C@@H](c2ccccc2)NC12C(=O)Nc1ccc(Cl)cc12 (stereo partly drawn),76.2% (inactive)
10,Nc1cc(-c2c[nH]c3ccccc23)nc2cc(-c3c[nH]c4ccccc34)nn12,59.6% (inactive)
11,Oc1c(Cl)cc(Cl)c2ccc(CN3CCCCC3)nc12,28.7% (inactive)
12,CN(C)CCCOc1c2ccc(Cl)cc2nc2c1oc1ccccc12,-76.4% (active)
13,CS(=O)(=O)c1ccc(-c2nc3ccccn3c2/C=N/Nc2nc(-c3ccc(Br)cc3)cs2)cc1,103% (inactive)
14,C=CCn1c(SCC(=O)c2ccc(Br)cc2)nnc1-c1c[nH]c2ccccc12,96.1% (inactive)
15,COc1cc(/C=C/C(=O)c2ccccc2)ccc1Oc1nc(NCCO)nc(N2CCOCC2)n1,107% (inactive)
16,COC1CCN(Cc2ccc3c(NNC(=O)c4cnccn4)nc4cc(F)ccc4n23)C1 (stereo not drawn),29.2% (inactive)
17,CC(C)NC(=O)c1cc(-c2ccc(NC(=O)Nc3ccc(N4CCOCC4)c(C(F)(F)F)c3)cc2)nc2cccnc12,59.2% (inactive)
18,O=C(N/N=C/c1ccco1)c1[nH]c2ccc(Br)cc2c1-c1ccccc1,59.9% (inactive)
19,O=C(CSc1nccc(=O)[nH]1)Nc1ccc(-c2nc3ccccc3[nH]2)cc1,98.9% (inactive)

# Test system: SK-MEL-2 melanoma
# Assay: as above
# Conditions: 10 µM unless noted
row,SMILES,growth
1,CCN1CCN(/C(=N\c2sc(-c3ccccc3)nc2-c2ccccc2)c2ccccc2)CC1,102% (inactive)
2,CCCCN1C(=O)/C(=c2\sc3n(c2=O)C2C(NN=3)N(CC)C(=O)N2CC)c2cc(Cl)ccc21 (stereo not drawn),79.9% (inactive)
3,O=C1C2=C(C(=O)c3c(O)cccc31)C(c1ccco1)c1sc(=O)[nH]c1S2 (stereo not drawn),-7.37% (active)
4,COc1cc(/C=C/C(=O)c2ccc(C(F)(F)F)cc2)ccc1Oc1nc(NCCO)nc(N2CCOCC2)n1,98.8% (inactive)
5,OC1CCN(CCCOc2c3ccc(Cl)cc3nc3c2oc2ccc(Cl)cc23)CC1,50.6% (inactive)
6,Nc1c(C(=O)Nc2ccc(Cl)cc2)sc2nc(-c3cnccn3)cc(-c3cccs3)c12,85.4% (inactive)
7,O=C(N/N=C/c1ccc([N+](=O)[O-])o1)c1[nH]c2ccc(Br)cc2c1-c1ccccc1,-12.4% (active)
8,Cc1ccc(-c2nc(C(Cl)Cl)nc3cc(-c4ccccc4)nn23)cc1,88.8% (inactive)
9,CCOC(=O)c1c(NC(=O)c2cccc(C(F)(F)F)c2)sc2cc(O)ccc12,100% (inactive)
10,OC1CCN(CCCOc2c3ccccc3nc3c2oc2ccccc23)CC1,-62.4% (active)
11,COc1ccc(C(=O)/C=C/c2ccc(OCc3ccc(Cl)cc3)c(OC)c2)cc1OC,83.3% (inactive)
12,CN(C)CCCNc1c2ccccc2nc2c1oc1ccc(Cl)cc12,70.8% (inactive)
13,COc1ccc(NC2=CC(=O)C(C)=C(C)C2=O)cc1,81.8% (inactive)
14,COc1ccc(-n2c(SCC(=O)Nc3ccc(-c4nc5ccccc5[nH]4)cc3)nc3ccccc3c2=O)cc1,97.7% (inactive)
15,C/C(=N\NC(N)=O)c1c(O)sc(=O)[nH]c1=O,109% (inactive)
16,OC1CCN(CCCOc2c3ccc(Cl)cc3nc3c2oc2ccccc23)CC1,-86.3% (active)
17,NS(=O)(=O)c1ccc(Nc2nc(Nc3ccccc3)nc(-n3nc(-c4ccccc4)cc3-c3ccccc3)n2)cc1,56.3% (inactive)
18,COc1cc(OC)c(C2C(Cl)C(=O)N2Nc2ncnc3ccccc23)cc1OC (stereo not drawn),121% (inactive)
19,CN(C)CCCOc1c2ccc(Cl)cc2nc2c1oc1ccc(Cl)cc12,58.5% (inactive)
20,Cc1[nH]nc2ncc(C#Cc3cncc(C(=O)Nc4ccc(CN5CCN(C)CC5)c(C(F)(F)F)c4)c3)cc12,-44.6% (active)

row,SMILES,growth
1,CC1=C(C)C(=O)C(Nc2cccc(C(F)(F)F)c2)=C(Cl)C1=O,85.8% (inactive)
2,Cn1cc(-c2cc(N)n3nc(-c4cn(C)c5ccc(Br)cc45)cc3n2)c2cc(Br)ccc21,120% (inactive)
3,O=c1[nH]c2ccc(Cl)cc2cc1CSc1ccccc1Nc1nccc(-c2ccc(Cl)cc2)n1,129% (inactive)
4,COc1ccc(-c2nc3ccc(-c4nnc(SCC(=O)Nc5ccc(C(=O)/C=C/c6ccccc6)cc5)o4)cc3[nH]2)cc1OC,108% (inactive)
5,N#Cc1nc(-c2ccccc2)oc1S(=O)(=O)N1CCN(CCc2ccccn2)CC1,108% (inactive)
6,CN1CCN(Cc2ccc(NC(=O)c3cncc(C#Cc4cnc5[nH]ncc5c4)c3)cc2C(F)(F)F)CC1,-49.6% (active)
7,COc1cc(/C=C/C(=O)c2ccc(F)cc2)ccc1Oc1nc(NCCO)nc(N2CCOCC2)n1,93.9% (inactive)
8,Clc1ccc2c(OCCCN3CCOCC3)c3oc4ccccc4c3nc2c1,78.2% (inactive)
9,O=C(c1ccc(O)cc1)C1[C@H](c2ccc(Cl)cc2)[C@@H](c2ccccc2)NC12C(=O)Nc1ccc(Cl)cc12 (stereo partly drawn),57% (inactive)
10,Nc1cc(-c2c[nH]c3ccccc23)nc2cc(-c3c[nH]c4ccccc34)nn12,96% (inactive)
11,Oc1c(Cl)cc(Cl)c2ccc(CN3CCCCC3)nc12,84.1% (inactive)
12,CN(C)CCCOc1c2ccc(Cl)cc2nc2c1oc1ccccc12,-87.6% (active)
13,CS(=O)(=O)c1ccc(-c2nc3ccccn3c2/C=N/Nc2nc(-c3ccc(Br)cc3)cs2)cc1,113% (inactive)
14,C=CCn1c(SCC(=O)c2ccc(Br)cc2)nnc1-c1c[nH]c2ccccc12,115% (inactive)
15,COc1cc(/C=C/C(=O)c2ccccc2)ccc1Oc1nc(NCCO)nc(N2CCOCC2)n1,103% (inactive)
16,COC1CCN(Cc2ccc3c(NNC(=O)c4cnccn4)nc4cc(F)ccc4n23)C1 (stereo not drawn),74.7% (inactive)
17,CC(C)NC(=O)c1cc(-c2ccc(NC(=O)Nc3ccc(N4CCOCC4)c(C(F)(F)F)c3)cc2)nc2cccnc12,75.5% (inactive)
18,O=C(N/N=C/c1ccco1)c1[nH]c2ccc(Br)cc2c1-c1ccccc1,14.4% (inactive)
19,O=C(CSc1nccc(=O)[nH]1)Nc1ccc(-c2nc3ccccc3[nH]2)cc1,107% (inactive)
